In PubChem BioAssay:
Calls of active or inactive are those of the source.

Legend:
[1] = system: Wnt5a (protein binding on small-molecule microarray); assay: small molecules binding Wnt5a protein – biophysical, small-molecule microarray, 635/667 nm fluorescence, primary screen (AID 1142); details: 635 nm fluorescence, higher = more signal;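 further: fluorescence read at 667 nm with signal to noise per printed feature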
[2] = ATP-based viability of Huh7 replicon cells – cell-based, CellTiter-Glo luminescence, basal, 48 h, cytotoxicity control for HCV replication inhibitor project, primary screen (AID 1143); details: higher = more signal, called active from +8 up or from −8 down;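 further: Huh7 hepatoma cells carrying a hepatitis C replication reporter with no stimulus; test concentration not given here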
[3] = basal CRE-LacZ reporter activity in PC12 – cell-based, unstimulated, primary screen (AID 1145); details: no forskolin, luminescence, 4.5 h, higher = more signal, called active from +8 up or from −8 down
[4] = forskolin-driven CRE-LacZ activity in PC12 – cell-based, CRE-LacZ reporter, forskolin-stimulated, primary screen (AID 1146); details: luminescence, 4.5 h, higher = more signal, called active from +8 up or from −8 down;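 further: PC12 cells with 6xCRE LacZ reporter stimulated by forskolin 10 µM; beta-galactosidase reporter signal reflecting CREB driven transcription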
[5] = molecular target: Streptavidin (Streptomyces avidinii) (UniProt P22629); assay: compounds binding control protein streptavidin – biophysical, small-molecule microarray, 635/667 nm fluorescence, artefact control for SMM compound annotation, primary screen (AID 1147); details: higher = more signal;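 further: signal reflects streptavidin binding to arrayed compounds as a control protein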
Chain of Streptavidin (Streptomyces avidinii) (P22629 whole entry, looked up): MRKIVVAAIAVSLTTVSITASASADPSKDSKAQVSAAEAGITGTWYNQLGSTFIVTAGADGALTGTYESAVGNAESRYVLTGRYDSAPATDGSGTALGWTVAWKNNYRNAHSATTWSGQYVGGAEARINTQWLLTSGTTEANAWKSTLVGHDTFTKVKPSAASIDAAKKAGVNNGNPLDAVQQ

[6] = probe aInhba binding on compound microarray – biochemical, small-molecule microarray, 635/667 nm fluorescence, primary screen (AID 1148); details: higher = more signal;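 further: score merges 667nm spot fluorescence with signal-to-noise for antibody binding to printed compounds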
Torsin-1A (Homo sapiens) [7] = molecular target: Torsin-1A (Homo sapiens) (UniProt O14656); assay: TOR1A wild-type binding on microarray – cell lysate, small-molecule microarray, lysate, 635/667 nm, primary screen (AID 1149); details: COS7 hTOR1A-WT lysate, 635 nm fluorescence, higher = more signal
Chain of Torsin-1A (Homo sapiens) (O14656 whole entry, looked up): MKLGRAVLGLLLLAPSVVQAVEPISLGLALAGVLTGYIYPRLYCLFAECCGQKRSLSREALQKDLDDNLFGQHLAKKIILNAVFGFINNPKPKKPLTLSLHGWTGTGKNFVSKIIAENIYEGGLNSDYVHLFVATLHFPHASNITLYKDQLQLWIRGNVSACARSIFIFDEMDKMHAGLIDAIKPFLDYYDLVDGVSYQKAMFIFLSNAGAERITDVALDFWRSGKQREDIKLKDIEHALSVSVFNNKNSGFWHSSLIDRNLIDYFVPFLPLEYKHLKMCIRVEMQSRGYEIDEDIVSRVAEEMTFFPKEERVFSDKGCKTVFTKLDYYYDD

Torsin-1A (Homo sapiens) [8] = molecular target: Torsin-1A (Homo sapiens) (UniProt O14656); assay: torsin A mutant lysate binding on microarrays – cell lysate, small-molecule microarray, COS7 lysate, 635/667 nm fluorescence, primary screen (AID 1150); details: COS7 hTOR1A mutant lysate, 635 nm fluorescence, higher = more signal;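 further: score pools 667 nm emission and signal to noise measuring lysate protein binding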
[9] = system: Sonic hedgehog protein (Shh); assay: Sonic hedgehog microarray binding compounds – biochemical, small-molecule microarray, 635/667 nm fluorescence, primary screen (AID 1151); details: 635 nm fluorescence, higher = more signal;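 further: Shh protein binding to compounds spotted on small-molecule microarray slides; score combines spot fluorescence intensity with signal-to-noise across triplicate slides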
[10] = optical density shifts of acrAB sulA E. coli – strain DRC41, OD650, 48 h, E. coli filamentation inducer project, primary screen (AID 1152); details: higher = more signal, called active from +8 up or from −8 down;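 further: E. coli MC1000 strain DRC41 lacking acrAB efflux pump and sulA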
[11] = probe aLefty1 binding on compound microarray – biochemical, small-molecule microarray, 635/667 nm fluorescence, primary screen (AID 1153); details: higher = more signal;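 further: score merges spot fluorescence with signal-to-noise ratio from the scanned slide images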
[12] = plasmodial surface anion channel blockers, osmotic lysis – cell-based, P. falciparum Indochina, OD700, 1 h, primary screen (AID 1154); details: P. falciparum Indochina infected RBC osmotic lysis, higher = more signal, called active from +8 up or from −8 down
[13] = plasmodial surface anion channel blockers, osmotic lysis – cell-based, P. falciparum Indochina, OD700, 2 h, primary screen (AID 1155);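 further: lysis reports solute entry through the parasite surface anion channel PSAC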; details: P. falciparum Indochina infected erythrocytes, higher = more signal, called active from +8 up or from −8 down
[14] = changes in parasitized red cell lysis, either direction – P. falciparum Indochina, OD700, 3 h, PSAC antagonist project, primary screen (AID 1156); details: P. falciparum-infected erythrocytes, osmotic lysis, higher = more signal, called active from +8 up or from −8 down
[15] = plasmodial surface anion channel blockers, osmotic lysis – cell-based, P. falciparum Indochina, OD700, 18 h, primary screen (AID 1157); details: P. falciparum Indochina infected erythrocytes, osmotic lysis OD700, 18 h; higher = more signal, called active from +8 up or from −8 down
[16] = S6 kinase pathway phospho-S6 level changes – cell-based, A549, cytoblot, luminescence, serum-stimulated, primary screen (AID 1158); details: 5 h, higher = more signal;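 further: serum-stimulated A549 lung adenocarcinoma cells; signal is phosphorylated S6 detected by cytoblot immunostaining with HRP secondary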
[17] = molecular target: NADPH oxidase 2 (Homo sapiens) (UniProt P04839); assay: compounds shifting NOX2 Amplex Red fluorescence – cell-based, HEK293-NOX2, PMA-stimulated, NOX inhibitor project, primary screen (AID 1159); details: 45 min, higher = more signal, called active from +8 up or from −8 down; further: test concentration not given here
Chain of NADPH oxidase 2 (Homo sapiens) (P04839 whole entry, looked up): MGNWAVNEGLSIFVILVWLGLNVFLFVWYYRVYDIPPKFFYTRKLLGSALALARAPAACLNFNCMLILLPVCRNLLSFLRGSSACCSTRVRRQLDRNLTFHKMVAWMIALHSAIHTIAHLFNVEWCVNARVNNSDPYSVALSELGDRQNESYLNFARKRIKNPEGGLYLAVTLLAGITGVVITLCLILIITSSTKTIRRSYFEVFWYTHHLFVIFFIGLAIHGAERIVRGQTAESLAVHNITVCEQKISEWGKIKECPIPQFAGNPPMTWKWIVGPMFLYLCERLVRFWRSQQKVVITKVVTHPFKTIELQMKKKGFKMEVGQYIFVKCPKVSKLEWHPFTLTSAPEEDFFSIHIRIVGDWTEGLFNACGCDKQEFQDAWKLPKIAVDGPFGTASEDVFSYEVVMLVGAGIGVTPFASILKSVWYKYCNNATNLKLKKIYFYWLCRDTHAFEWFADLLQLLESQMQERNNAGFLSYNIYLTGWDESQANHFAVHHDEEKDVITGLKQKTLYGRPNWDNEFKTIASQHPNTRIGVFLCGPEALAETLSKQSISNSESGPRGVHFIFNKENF

[18] = molecular target: NADPH oxidase 4 (Homo sapiens) (UniProt Q9NPH5); assay: compounds shifting NOX4 Amplex Red fluorescence – cell-based, HEK293-NOX4, tetracycline-induced, NOX inhibitor project, primary screen (AID 1160); details: HEK293-NOX4, Amplex Red H2O2 fluorescence, 45 min; higher = more signal, called active from +8 up or from −8 down
Chain of NADPH oxidase 4 (Homo sapiens) (Q9NPH5 whole entry, looked up): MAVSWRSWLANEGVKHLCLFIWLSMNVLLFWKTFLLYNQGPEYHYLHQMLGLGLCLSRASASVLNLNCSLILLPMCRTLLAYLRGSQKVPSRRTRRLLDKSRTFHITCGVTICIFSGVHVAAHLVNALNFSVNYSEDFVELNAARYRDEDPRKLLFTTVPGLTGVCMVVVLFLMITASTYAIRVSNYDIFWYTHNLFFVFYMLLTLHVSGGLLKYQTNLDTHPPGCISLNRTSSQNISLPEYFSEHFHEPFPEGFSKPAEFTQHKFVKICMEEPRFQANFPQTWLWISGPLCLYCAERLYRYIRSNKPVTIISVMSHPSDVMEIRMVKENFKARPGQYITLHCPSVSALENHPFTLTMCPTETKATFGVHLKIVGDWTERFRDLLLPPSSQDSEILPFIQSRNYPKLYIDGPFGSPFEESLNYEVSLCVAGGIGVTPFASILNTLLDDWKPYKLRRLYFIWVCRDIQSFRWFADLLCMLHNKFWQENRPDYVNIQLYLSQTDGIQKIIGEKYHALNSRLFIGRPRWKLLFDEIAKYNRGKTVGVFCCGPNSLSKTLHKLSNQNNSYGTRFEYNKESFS

[19] = molecular target: NADPH oxidase 5 (Homo sapiens) (UniProt Q96PH1); assay: compounds shifting NOX5 Amplex Red fluorescence – cell-based, HEK293-NOX5, NOX inhibitor project, primary screen (AID 1161); details: HEK293-NOX5, ionomycin, 45 min, higher = more signal
Chain of NADPH oxidase 5 (Homo sapiens) (Q96PH1 whole entry, looked up): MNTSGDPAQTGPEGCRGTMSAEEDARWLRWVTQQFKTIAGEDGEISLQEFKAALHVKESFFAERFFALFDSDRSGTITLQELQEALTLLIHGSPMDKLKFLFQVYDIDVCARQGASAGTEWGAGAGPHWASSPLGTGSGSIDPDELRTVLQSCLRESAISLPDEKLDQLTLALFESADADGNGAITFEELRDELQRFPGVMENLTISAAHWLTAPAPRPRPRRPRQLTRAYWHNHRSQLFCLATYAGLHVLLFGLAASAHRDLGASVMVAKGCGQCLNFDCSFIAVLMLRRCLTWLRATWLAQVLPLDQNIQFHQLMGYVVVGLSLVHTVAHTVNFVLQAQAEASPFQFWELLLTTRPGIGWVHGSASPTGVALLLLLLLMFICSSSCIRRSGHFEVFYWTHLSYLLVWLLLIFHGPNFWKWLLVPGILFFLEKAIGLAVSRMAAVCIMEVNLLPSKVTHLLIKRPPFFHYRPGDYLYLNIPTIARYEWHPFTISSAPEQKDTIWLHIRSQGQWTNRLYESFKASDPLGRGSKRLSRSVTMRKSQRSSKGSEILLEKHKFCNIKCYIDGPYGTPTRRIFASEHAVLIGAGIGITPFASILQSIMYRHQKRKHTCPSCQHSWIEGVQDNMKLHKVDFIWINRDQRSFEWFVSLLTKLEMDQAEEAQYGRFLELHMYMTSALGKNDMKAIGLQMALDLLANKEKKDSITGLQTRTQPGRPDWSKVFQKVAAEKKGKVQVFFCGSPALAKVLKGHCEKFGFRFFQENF

| SMILES | composite z-score [1] | z-score [2] | z-score [3] | z-score [4] | composite z-score [5] | composite z-score [6] | composite z-score (Torsin-1A (Homo sapiens) [7]) | composite z-score (Torsin-1A (Homo sapiens) [8]) | composite z-score [9] | z-score [10] | composite z-score [11] | z-score [12] | z-score [13] | z-score [14] | z-score [15] | z-score [16] | z-score [17] | z-score [18] | z-score [19] |
| --- | --- | --- | --- | --- | --- | --- | --- | --- | --- | --- | --- | --- | --- | --- | --- | --- | --- | --- | --- |
| C=C(/C(=C/C[C@@H](OC(=O)c1ccncc1)c1ccc(CO)o1)c1cnc2ccccc2c1)C(C)C | 0.117 | -1.35 (inactive) | 2.21 (inactive) | -0.42 (inactive) | 1.72 | 0.0464 | 0.165 | 0.475 | 1.15 | 0.767 (inactive) | 0.0248 | 4.66 (inactive) | 0.231 (inactive) | 0.633 (inactive) | -0.0835 (inactive) | -0.191 | 0.588 (inactive) | -0.649 (inactive) | -1.08 |
| CC(=O)NCCCC[C@@H]1NC(=O)[C@@H]2C[C@H](C(=O)NCCCCCCN(C)C)[C@H](c3ccc(O)cc3)N2C1=O | 0.336 | -0.849 (inactive) | 0.0043 (inactive) | -1.19 (inactive) | 1.24 | 0.982 | 1.49 | 1.52 | 1.43 | 1.03 (inactive) | -0.0619 | 1.19 (inactive) | -1.12 (inactive) | -2.63 (inactive) | -2.32 (inactive) | -0.0253 | -0.498 (inactive) | -1.45 (inactive) | 0.253 |
| CCCC/C=C/[C@H]([C@@H](O)Cc1ccccc1)N(CC#Cc1ccccc1)Cc1ccccc1Br | -0.238 | -0.677 (inactive) | -0.0534 (inactive) | -0.967 (inactive) | -0.951 | -0.302 | -0.335 | -0.242 | -1.29 | 2.99 (inactive) | -0.0061 | 2.63 (inactive) | 1.29 (inactive) | -0.0195 (inactive) | 0.522 (inactive) | 0.108 | -0.424 (inactive) | 0.426 (inactive) | -0.622 |
| [N-]=[N+]=Nc1ccccc1C[C@@]1(C(=O)N2CCOCC2)N=C(c2ccc(OCCCO)cc2)O[C@@H]1c1ccccc1N=[N+]=[N-] | 0.372 | -5.17 (inactive) | 2.75 (inactive) | -1.37 (inactive) | 0.955 | 0.0982 | 0.644 | 0.407 | 0.174 | 1.94 (inactive) | 0.241 | 29.9 (active) | 27.6 (active) | 3.13 (inactive) | 4.27 (inactive) | 2.07 | 0.781 (inactive) | 0.516 (inactive) | -0.745 |
| C=CCNC(=O)[C@@H]1[C@H]2C(=O)O[C@H](c3ccccc3)[C@H](c3ccccc3)N2[C@H](c2ccc(OCCO)cc2)[C@@]12C(=O)N(C(=O)OCCOC)c1ccc(C#CC3(O)CCCCCC3)cc12 | 0.281 | -6.19 (inactive) | -0.87 (inactive) | -1.59 (inactive) | 0.788 | 0.167 | 0.42 | 0.469 | 1.1 | 2.62 (inactive) | 0.372 | 5.36 (inactive) | 2.14 (inactive) | 0.539 (inactive) | 0.761 (inactive) | 3.82 | 1.03 (inactive) | 0.845 (inactive) | -1.14 |
